The values that follow come from PubChem BioAssay AID2685 (National Center for Advancing Translational Sciences (NCATS), 2010).

The structures appear in SMILES notation. The campaign covered roughly 320,000 compounds. About 2,100 (0.66%) were called active. Not shown: some 53% with an inconclusive outcome. The call rests on the fitted dose curve; in most records, active means well fitted inhibition curve with a large enough effect in the signal ratio, with a control signal flat (not every such curve was filed as active); inconclusive means small, poorly fitted or top-dose-only effect, or effect the other way, or a change in a side signal; inactive means flat fitted curve, though single readings scatter; the % refers to the signal ratio. For the sample, actives were picked, then their nearest neighbours and some compounds at random.
Potency means the concentration at half of the fitted maximal effect.

A short description of the assay: qHTS Assay for Lipid Storage Modulators in Drosophila S3 Cells.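 On cell number change: cells counted by Cell Tracker Red CMTPX staining in the red channel.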 On lipid storage change, negative = inhibition: on the % scale 0 is the no-effect control and ±100 the full control effect. To be noted: BODIPY lipid droplet fluorescence, 18-24 h, cells fed with added oleic acid; cell number change: measured here: cell count max response; series mostly up to 46.1 µM; lipid storage change, negative = inhibition: at the top concentration. The method, boiled down:
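Laser-scanning cytometry quantifies lipid droplet accumulation (500–530 nm total intensity; droplet/cell object ratio) in oleic acid-fed (400 uM added) Drosophila S3 cells treated with a concentration series. 20 uM Triacsin C defined 100% inhibition.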
Background: In qHTS, concentration-response curves come from the screen itself.
For `Cn1c(=O)c2cc3c(nc2n(C)c1=O)CC(c1ccccc1)CC3=O` (stereo not drawn), the “lipid storage change, negative = inhibition” value was -3.1% (inactive) and the cell number change was 11.1%.
Take `c1ccc(-n2nnnc2Oc2cccc3cccnc23)cc1`: the molecule was called inactive.
Turning to `CC12CN3CCN(CC(C3)C1(O)CN1CCCCC1)C2` (stereo not drawn), the “lipid storage change, negative = inhibition” value was -5.91% (inactive) and the cell number change came out at -4.02%.
As for `CC1CC1C(=O)N(C)CC(=O)Nc1cccc(F)c1` (stereo not drawn), the cell number change worked out at -4.04% and the lipid storage change, negative = inhibition is -4.95% [at 0.0737 µM] (inactive).
For the molecule `O=C(NC1CCCC1)C(c1ccc(Cl)cc1)N(C(=O)c1csnn1)C1CC1` (stereo not drawn), the “lipid storage change, negative = inhibition” value was -21.7% (inactive) and the cell number change was 12.1%.
For `COC(=O)C1=C(C)N(Cc2ccccc2)C(=NCc2ccccc2)N[C@H]1c1cccc(F)c1`, in that order: -22.4% (inactive) and -6.29%.
For `Cn1c(Cn2c3ccccc3c3ccccc32)n[nH]c1=S`, in that order: 2.12% (inactive) and -6.36%.
For `COCCN(C(=S)Nc1ccccc1OC)C(C)c1cccs1` (stereo not drawn), in that order: 18.6% (inactive) and 10.3%.
`CCCn1c(C(O)c2ccc(OC)cc2)nc2ccccc21` (stereo not drawn): the “lipid storage change, negative = inhibition” value is 0.274% (inactive) and the cell number change turned out to be 0.04%.
On to `COc1ccc(C(=O)N2CCCC(CCC(=O)N3CCN(c4ccccn4)CC3)C2)cc1` (stereo not drawn), for which the Potency was 8.2 µM (active) and the cell number change was -15.8%.
As to `CCOC(=O)C1CCN(CC(=O)Nc2c(C(=O)OC)n(C)c3cccc(C)c23)CC1`, the “lipid storage change, negative = inhibition” value is 19% (inactive) and the cell number change is -3.82%.
As to `CC(=O)Nc1ccc(NC(=O)C2CC(=O)Nc3nc4ccccc4n32)cc1` (stereo not drawn), the “lipid storage change, negative = inhibition” value was 9.73% (inactive) and the cell number change turned out to be -1.64%.
For `COc1ccccc1NC(=O)C1CCCN(S(=O)(=O)c2cnc[nH]2)C1` (stereo not drawn), in that order: 7.37% (inactive) and 1.66%.
As for `COCCn1nnnc1C(c1ccccc1OC)N1CCN(c2ccccc2)CC1` (stereo not drawn), the “lipid storage change, negative = inhibition” value was 19% (inactive) and the cell number change was determined as 8.57%.
For `COc1cc(NC(=O)c2cccc([N+](=O)[O-])c2)ccc1NC(=O)c1ccco1`, in that order: -17.8% (inactive) and -8.46%.
Consider `COc1ccc(Cl)cc1NC(=O)COC(=O)c1c(-c2ccccc2)noc1C`, for which the molecule was classed as inactive and the cell number change amounted to -24.6%.
Regarding `CC(=O)c1ccc(OCCCC(=O)Nc2cccc(S(=O)(=O)N3CCCCC3)c2)cc1`, the “lipid storage change, negative = inhibition” value is 14.7% (inactive) and the cell number change was found to be -10.4%.
For `O=C(CNC(=O)c1cccc(-n2cnnn2)c1)Nc1ccc(F)c(F)c1`, in that order: 4.76% (inactive) and 0.376%.
As for `Cc1ccc(COc2cccc(/C=N/NC(=O)c3nnn(-c4nonc4N)c3C)c2)cc1`, the Potency is 20.6 µM (active) and the cell number change worked out at 50%.
As to `COc1ccc(Cl)cc1S(=O)(=O)N(C)CC(=O)NCc1ccc2c(c1)OCO2`, the “lipid storage change, negative = inhibition” value is -3.57% (inactive) and the cell number change is 13.5%.
For `Cc1cc2nc(SCC(=O)N(C)C)c3c(c2cc1C)CCCC3`, the “lipid storage change, negative = inhibition” value was -6.18% (inactive) and the cell number change was -15.1%.
Turning to `O=C(CN(C(=O)CCC(=O)Nc1ccccn1)c1ccc2c(c1)OCCO2)NCCc1ccccc1`, the “lipid storage change, negative = inhibition” value is 9.9% (inactive) and the cell number change is -14.1%.
With `O=C(NCc1ccc2c(c1)OCO2)c1ccc(Br)s1`, the “lipid storage change, negative = inhibition” value is 18.6% (inactive) and the cell number change worked out at 15.1%.
With `CC(=O)Nc1ccc(S(=O)(=O)N(C)CC(=O)OCC(=O)N2CCCCCC2)cc1`, the “lipid storage change, negative = inhibition” value is -14.5% (inactive) and the cell number change was -4.09%.
`CCc1ccc(/C=C(\C)C(=O)c2c(C)cc(C)[nH]c2=O)cc1`: the call was inactive and the cell number change came to -0.605%.
On to `CCCCCn1c(=O)[nH]c2cc(C(=O)N3CCN(CC)CC3)ccc2c1=O`, for which the molecule was classed as inactive.
For the molecule `O=C(NCCc1ccc(Cl)cc1)c1ccc(CS(=O)Cc2ccc(Cl)cc2)o1` (stereo not drawn), the molecule was classed as inactive.
Regarding `Cn1c(=O)c2sccc2n2c(CCCC(=O)NCc3ccc4c(c3)OCO4)nnc12`, the “lipid storage change, negative = inhibition” value was 3.09% (inactive) and the cell number change is -24.9%.
For `Cc1ccc(CN2CCN(/N=C/c3sccc3C)CC2)c(C)c1`, in that order: 20.6% (inactive) and -17.1%.
For `Cc1cccc(NC(=O)C(c2ccccc2Cl)N2CCOCC2)c1` (stereo not drawn), in that order: 2.74% (inactive) and 14.2%.
For `O=C(Cc1ccccc1)NN1C(=O)C2C3C=CC([C@@H]2C1=O)C31CC1` (stereo partly drawn), in that order: -2.59% (inactive) and -3.77%.
Take `COC(=O)CNC(=O)CSc1nc(N)cc(=O)[nH]1`: the outcome was inactive and the cell number change was -9.53%.
Regarding `CCc1ccc(CNC(=O)C2Cc3cc(S(=O)(=O)N4CCCC4)ccc3N2C(C)=O)cc1` (stereo not drawn), the Potency was 11.6 µM (active) and the cell number change is -14.2%.
As for `O=C(Cc1ccccc1)NNS(=O)(=O)c1ccc([N+](=O)[O-])cc1`, the Potency is 1.46 µM (active) and the cell number change is 0.088%.
Turning to `Clc1ccc(-c2noc(CCCOc3ccccc3)n2)cc1`, the “lipid storage change, negative = inhibition” value is 16.5% (inactive) and the cell number change came out at -10.9%.
As for `O=C(Nc1ccc(C(=O)N2CCCCC2)cc1)Nc1cccc(Cl)c1`, the Potency is 13 µM (active).
With `Cc1cc(OC(C)C(=O)NCC2CCC(C(=O)O)CC2)c2c(C)cc(=O)oc2c1` (stereo not drawn), the result was inactive and the cell number change came to -0.291%.
Turning to `CCCCCCC(=O)NN1CCN(C)CC1`, the Potency is 25.9 µM (active) and the cell number change is -18.7%.
Consider `O=C(NCCN1CCOCC1)c1cc2c(=O)n3ccccc3nc2n1Cc1ccccc1`, for which the “lipid storage change, negative = inhibition” value is 21.5% (inactive) and the cell number change was 13.8%.
`CCCCCCCCCCOC(=O)C[N+](C)(C)C/C=C(/C)Cl`: the Potency was 2.06 µM (active) and the cell number change was -24.8%.
Take `COc1ccc(CCNC(=O)c2ccc3c(c2)NC(=O)C(CSCc2cc(C)ccc2C)N3)cc1OC` (stereo not drawn): the Potency was 23.1 µM (active) and the cell number change is 3.36%.
Regarding `CCCCc1c(O)nc2sccn2c1=O`, the “lipid storage change, negative = inhibition” value was 15.8% (inactive).
As for `Cc1ccc2c(c1)[C@@H]1CN(C)CC[C@@H]1N2S(=O)(=O)c1ccc([N+](=O)[O-])cc1`, the molecule was called inactive and the cell number change was determined as -4.89%.
For the molecule `Nn1cc(-c2ccccc2)nc1SCC(=O)NCC(F)(F)F`, the “lipid storage change, negative = inhibition” value is 14.4% (inactive).
Turning to `Nc1ncc(Br)cc1S(=O)(=O)Nc1cc(C(F)(F)F)cc(C(F)(F)F)c1`, the Potency is 0.58 µM (active) and the cell number change was determined as -15.9%.
For `CCOc1ccc(CCNC(=O)C2CCCN(S(=O)(=O)N3CCOCC3)C2)cc1OCC` (stereo not drawn), the “lipid storage change, negative = inhibition” value was -4.66% (inactive) and the cell number change is 0.288%.
Take `Cc1ccc(C(=O)NC(C(=O)OCc2cn3cc(Cl)ccc3n2)C(C)C)cc1` (stereo not drawn): the Potency was 5.17 µM (active) and the cell number change is 6.32%.
Turning to `COc1ccc(NC(=O)c2nc(SC)ncc2Cl)cc1`, the outcome was inactive.
As for `Nc1c(C(=O)O)sc2nc(-c3ccccc3)cc(-c3ccc(Cl)cc3)c12`, the “lipid storage change, negative = inhibition” value is -5.56% (inactive) and the cell number change is -6.59%.
On to `CC(C)c1ccc2[nH]c3nc(SCC(=O)N4CCOCC4)nnc3c2c1`, for which the “lipid storage change, negative = inhibition” value was -0.666% (inactive) and the cell number change was -11.8%.
